# Source: PubChem BioAssay
# This is a sample that favours compounds with a hit; in the whole collection about 1.1% have one here.
# AmpC no deterg = AmpC beta-lactamase inhibition without detergent. P00811. AmpC nitrocefin hydrolysis, absorbance 480 nm, 0.0001% Triton. Potency, µM (titrated, usually from 57.1 µM), inactives show at the top dose activity change, negative = inhibition, actives largely listed as inhibitors. actives 0.52% (n = 330,000);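 note: plate controls were no compound for no effect and no enzyme for full effect; nearly all actives have a fitted effect of over 20% in size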
# Target sequence (P00811 whole entry, looked up): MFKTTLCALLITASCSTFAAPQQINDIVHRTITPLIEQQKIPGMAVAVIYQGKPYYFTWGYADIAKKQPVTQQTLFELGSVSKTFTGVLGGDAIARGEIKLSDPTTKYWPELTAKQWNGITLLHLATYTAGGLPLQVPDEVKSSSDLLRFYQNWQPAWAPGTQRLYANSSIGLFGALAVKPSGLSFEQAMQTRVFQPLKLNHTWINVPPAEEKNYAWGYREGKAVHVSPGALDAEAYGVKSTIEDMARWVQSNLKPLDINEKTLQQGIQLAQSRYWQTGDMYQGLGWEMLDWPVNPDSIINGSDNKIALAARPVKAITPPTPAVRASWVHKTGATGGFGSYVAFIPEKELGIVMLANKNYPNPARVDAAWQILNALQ
#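 AmpC (5.3 nM in the dispensed reagent) in 20 mM phosphate pH 7.0 with 0.01% (detergent screen) or 0.0001% Triton X-100 was preincubated with compounds for 15 min at room temperature. Nitrocefin was then added from an 800 uM solution, and hydrolysis was followed at 480 nm.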
# AmpC inh detg = blocks E. coli AmpC beta-lactamase in detergent assay; P00811; AmpC hydrolysis of nitrocefin, absorbance 480 nm, 0.01% Triton; Potency, µM (titrated, usually from 114 µM), without a hit: at the highest dose activity change, negative = inhibition, usual class: inhibitors; actives 0.041% (n = 370,000);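 note: 0% = no-compound wells and -100% = no-enzyme wells; nearly all actives have a fitted effect of over 25% in size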
#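 AmpC (5.3 nM in the dispensed reagent) in 20 mM phosphate pH 7.0 with 0.01% (detergent screen) or 0.0001% Triton X-100 was preincubated with compounds for 15 min at room temperature. Nitrocefin was then added from an 800 uM solution, and hydrolysis was followed at 480 nm.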
# FBPA Giardia inh = inhibitors of Giardia lamblia fructose-1,6-bisphosphate aldolase. Potency, µM (doses to about 59.6 µM), inactives show top-dose activity, negative = inhibition, usual class: inhibitors. purified Giardia FBPA. A8B2U2. actives 0.71% (n = 290,000). AID 2451; note: nearly all actives have a fitted effect of over 55% in size
# Target sequence (A8B2U2 whole entry, looked up): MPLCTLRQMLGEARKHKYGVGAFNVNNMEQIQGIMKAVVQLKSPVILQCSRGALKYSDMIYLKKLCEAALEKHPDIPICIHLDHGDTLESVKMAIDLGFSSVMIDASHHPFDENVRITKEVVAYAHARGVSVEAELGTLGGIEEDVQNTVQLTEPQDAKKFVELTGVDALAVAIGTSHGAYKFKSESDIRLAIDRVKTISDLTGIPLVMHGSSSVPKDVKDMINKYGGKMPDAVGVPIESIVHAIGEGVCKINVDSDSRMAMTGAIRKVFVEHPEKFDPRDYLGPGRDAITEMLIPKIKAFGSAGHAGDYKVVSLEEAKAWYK
#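 40 nM FBPA preincubated 10 min at RT with compound (up to 57.5 uM final), then substrate plus GAPDH/TPI/NAD/arsenate coupling and diaphorase/resazurin added. Fluorescence read after 20 min at RT, 525/598 nm.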
# AMA1-RON2 inh = AMA1-RON2 (P. falciparum) interaction inhibition. actives 0.2% (n = 360,000). AlphaScreen AMA1-biotinylated RON2 peptide binding. AID 720542. Potency, µM (top dose mostly 58.2 µM), inactives show at the top dose activity change, negative = inhibition, hits mostly inhibitors;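 note: 0% = vehicle wells and -100% = peptide control; nearly all actives have a fitted effect of over 45% in size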
#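 AMA1 (3D7) with his tag at 25 nM final met compounds first, then biotinylated RON2 peptide at 25 nM; detection used donor plus acceptor beads, 10 µg/mL apiece, read by AlphaScreen after 30 min at room temperature.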
# * marks the source's active call; other numbers are inactive results; ? = inconclusive; . = no result given; [ ] = remark or other dose. Calls come from the whole dose curve; as a rule, active = well fitted curve in the direction sought with a large enough effect; inconclusive = small, poorly fitted or top-dose-only effect, or another doubt; inactive = no such curve, though single readings can be large; an effect the other way counts as inactive or inconclusive. Unless noted, % is set by controls: 0 for no effect and ±100 for the full control effect; potency is the fitted concentration of half-maximal effect.
SMILES,AmpC no deterg,AmpC inh detg,FBPA Giardia inh,AMA1-RON2 inh
O=C(Cn1cc(/C=N/NC(=O)c2ccccc2Br)c2ccccc21)Nc1ccc(F)cc1,14.1µM*,-8.6%,-0.5%,1.2%
COc1ccc(C2=NN(c3nc(-c4ccccc4)c(CC(=O)O)s3)C(c3ccco3)C2)cc1 (centres undefined),14.1µM*,-13.7%,-18.8%,-3.7%
Cc1ccc(S(=O)(=O)Nc2cc(=O)[nH]c(SCc3ccccc3Cl)n2)cc1,10µM*,?,2.9%,-4.5%
Cc1noc(C)c1-c1csc(N2CCC(C(N)=O)CC2)n1,-3.3%,?,.,.
CCc1ccccc1NC(=O)C1COc2ccccc2C1 (centres undefined),.,26.6%,.,.
CCN1CCN(C(c2cccs2)C(C)NC(=O)NC2CCCCC2)CC1 (centres undefined),44.7µM*,?,0.9%,-7.8%
O=Nc1c(O)n(Cc2ccccc2)c2ccccc12,-27.9%,0.5%,13.3%,-18.1%
Cc1[nH]ccc(=O)c1OCc1ccccc1,?,-0.9%,0.8%,5.4%
CCC1=NN2C(=N)/C(=C\c3cccn3-c3ccc(Cl)cc3)C(=O)N=C2S1,0.891µM*,?,7.7%,11.6%
Cc1ccc(NC(=O)Cn2cc3c(n2)CCCC3)c(C)c1,.,18.5%,.,.
CCOC(=O)C1=C(C)N(C[C@@H]2CC[C@@H](Cc3ccc(-c4ccccc4)cc3)O2)C(=O)NC1c1ccc(SCc2ccco2)c([N+](=O)[O-])c1 (some centres undefined),7.94µM*,.,.,-18.5%
COc1ccccc1OCc1ccc(C(=O)NCc2ccco2)o1,0.282µM*,0.2%,6.0%,-0.2%
COc1ccc(OC)c2sc(NC(=O)c3ccc(S(=O)(=O)N4CCOCC4)cc3)nc12,7.08µM*,?,-5.7%,-4.3%
CC(C)CCN(C)C1CCN(S(=O)(=O)c2ccc(F)cc2)CC1,10µM*,-11.9%,-1.3%,-1.2%
[O-]/C(=C(\C(=S)Nc1cccc2ccccc12)[n+]1ccccc1)c1ccc(OC(F)F)cc1,-35.7%,?,22.3µM*,-16.5%
O=C(c1ccco1)N1CCN=C1SCc1cccc(F)c1,-20.2%,4.1%,3.6%,13.9%
Cn1nc(-c2ccccn2)nc2c(=O)n(C)c(=O)nc1-2,-14.6%,-8.2%,?,8.91µM*
O=C1NC[C@@H](CCCCN2C[C@H](Cc3ccccc3)N(CCC3CCCCC3)C(=O)C2=O)N(CC2CCCCC2)C1=O,.,.,.,4.5%
CC(Sc1ccccc1)C(=O)Nc1ccccc1C(=O)N1CCOCC1 (centres undefined),0.282µM*,5.0%,1.2%,-4.2%
CN(Cc1ccc(Cl)cc1)C(c1cc2ccccc2o1)c1nnnn1C(C)(C)C (centres undefined),.,.,.,-4.7%
CN1OC[C@@H]2CN(Cc3ccc4c(c3)OCO4)[C@H](c3ccc(N4CCCCC4)cc3)C[C@@H]21,.,.,.,14.1µM*
Cc1cn2c(-c3ccc(Cl)cc3)nnc2s1,20µM*,-12.1%,-13.1%,-1.6%
Cn1c(C(=O)N2CCN(c3ncccn3)CC2)cc2c(=O)n(C)c3ccccc3c21,13.4%,?,17.7µM*,-7.4%
COc1ccc(CCN(C)C(=O)CN2C(=O)NC3(CCCc4ccccc43)C2=O)cc1OC (centres undefined),19.4%,-17.5%,.,-6.2%
CN(C)c1ccc(N=Nc2ccc(C(=O)O)cc2)cc1,-4.4%,1.8%,?,1.4%
SMILES,AmpC no deterg,AmpC inh detg,FBPA Giardia inh,AMA1-RON2 inh
Cc1cc(N)ccc1N1CCCC1,15.8%,-3.0%,?,15.8µM*
CSCCC(NS(=O)(=O)c1ccc2ccccc2c1)C(=O)OCC(=O)c1ccc(C(C)C)cc1 (centres undefined),7.94µM*,-7.0%,-0.7%,-12.9%
CC(=O)c1cc(-c2ccccc2)n(CC(=O)Nc2ccc(C)c(C)c2)c1C,11.2µM*,1.6%,0.7%,1.2%[11.6 µM]
COc1ccc2c(c1)c(=O)c(C(=O)c1ccc(C)cc1)cn2CC(=O)Nc1ccc(F)cc1,17.8µM*,?,0.5%,-0.4%
CC1(C(=O)NCCc2c[nH]c3ccccc23)CCN1Cc1csc2ccccc12 (centres undefined),.,.,.,-6.8%
C/C(Cl)=C/CC1(CN2CCCC2=O)C(=O)NC(=O)NC1=O,2.6%,28.2µM*,5.0%,13.5%
CCCCSc1nc2c(cnn2-c2ccc(F)cc2)c(=O)[nH]1,39.8µM*,?,-10.5%,-6.9%
CCC(Oc1ccccc1)C(=O)Nc1ccccc1C(=O)N1CCOCC1 (centres undefined),-4.3%,4.9%,.,18.1%
COc1ccc(-c2csc3ncnc(N4CCN(S(=O)(=O)c5ccc(C(C)=O)cc5)CC4)c23)cc1,31.6µM*,?,.,-5.1%
CC[n+]1ccc(C[n+]2ccccc2)c2ccccc21,?,31.6µM*,?,-4.2%[11.6 µM]
NC(=O)NC(=O)CC1S/C(=N/N=C/c2ccccc2)NC1=O (centres undefined),-10.5%,2.4%,-0.4%,35.4%
COC(=O)C1=C(C)NC(C)=C([N+](=O)[O-])[C@H]1c1ccccc1C(F)(F)F,.,.,-16.4%,.
C/C(=N\NC(=O)c1nnn(-c2nonc2N)c1CSc1ccc(C)cc1)c1cccnc1,.,.,.,14.8%
N[C@@H](C(=O)O)[C@H](CC(=O)O)c1ccc(Cl)cc1,.,.,3.8%,.
O=Nc1c(O)n(Cc2ccc(Cl)c(Cl)c2)c2ccccc12,2.51µM*,-7.0%,7.8%,-20.8%
COc1ccc(-c2nc3c(c4c2C[C@H](c2ccccc2)OC4)CN(C(=O)c2cc(I)ccc2F)CC3)c(C)c1,.,.,6.7%[12.9 µM],.
Cc1ccc(C)c2sc(NC(=O)c3ccc(S(=O)(=O)N4CCC(C)CC4)cc3)nc12,.,19.4%,.,.
NS(=O)(=O)c1ccc(N/N=C/c2ccc(O)c(O)c2O)c([N+](=O)[O-])c1,7.08µM*,-13.2%,7.92µM*,?
C/C(CC(=O)Nc1ccc(Cl)cc1Cl)=N\NC(=O)c1ccco1,7.94µM*,-11.9%,-4.3%,66.1%
N#CCCn1c(=O)c(-c2ccccc2)nc2cnc(Oc3cccc(Cl)c3)nc21,.,.,-2.7%,.
CCC(CC)C(C(=O)NCc1ccccc1)N(C)Cc1ccc(Cl)c(Cl)c1 (centres undefined),.,.,.,9.3%
O=C1c2ccccc2-c2cccc(NS(=O)(=O)c3ccc(C(F)(F)F)cc3)c21,5.62µM*,6.0%,0.4%,-12.2%
O=c1[nH]c(=S)n(C2CC2)c(O)c1/C=N/Nc1ccccc1,12.6µM*,-11.3%,?,28.1%
COC(=O)c1ccc(NC(=O)CN2CCOCC2)cc1,-13.0%,?,0.5%,-4.8%
CNC(=O)c1cn2c3c(ccc(Cl)c3c1=O)OC(C)C2 (centres undefined),.,.,.,2.3%
O=C(NNC(=S)NC(=O)c1ccccc1[N+](=O)[O-])c1ccccc1O,-23.0%,4.5%,22.8%,0.708µM*
COc1ccc(-c2csc3ncnc(N4CCN(S(=O)(=O)c5cccc(Br)c5)CC4)c23)cc1,-43.8%,-11.2%,.,13.5%
CCC(C)NC(=O)C1CCN(S(=O)(=O)c2cc([N+](=O)[O-])ccc2Cl)CC1 (centres undefined),-21.1%,2.5%,2.6%,-6.6%
COc1ccccc1CC1(C)C(=O)Nc2c(Cl)cccc21 (centres undefined),.,.,.,-0.3%
CCOC(=O)c1oc2ccccc2c1NC(=O)c1ccc(Cl)s1,7.08µM*,?,4.5%,1.9%
